Experimental findings from PubChem BioAssay are described below.

“And” between values parts separate entries of the source, which are not always exact repeats. Identical values can stand only once. A number with no mark means an inactive call. How the calls were made is not given here.

Assay [1] deals with Aerobactin synthetase IucA (Klebsiella pneumoniae hvKP1). In words: IucA enzyme inhibition, primary screen, biochemical, Spectrum library (AID 1346200).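 Further: 100% = wells without compound and 0% = wells lacking enzyme.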 The note with it: malachite green pyrophosphate, A620, at 8 µM, hits give low values.
Assay [2] has as its system Aerobactin synthetase IucA (Klebsiella pneumoniae, hypervirulent). The assay is described as follows: biochemical IucA inhibition screen of LOPAC library by absorbance (AID 1346212).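 Further: 100% = no compound wells and 0% = no enzyme wells.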 The note with it: IucA enzyme assay, absorbance (OD) readout; hits give low values;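 tested at 8 µM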.

Take `O=C(O)C1=CCCNC1`: the activity remaining in assay [1] is 98.7%. Also, the remaining activity (as a rule, the signal under treatment as a percentage of the control signal) in assay [2] is 96.8%.
On to `CC(=O)Oc1ccccc1C(=O)O`, for which, in assay [1], the activity remaining is 109%. Moreover, the remaining activity in assay [2] is 118%.
Take `COc1ccc(C2CNC(=O)C2)cc1OC1CCCC1` (centres undefined): the activity remaining in assay [1] was 120%. Further, the remaining activity in assay [2] is 91.4%.
For `C[C@](N)(Cc1ccc(O)c(O)c1)C(=O)O` the same measures were 121% and 113%.
With `Cc1cn([C@H]2C[C@H](N=[N+]=[N-])[C@@H](CO)O2)c(=O)[nH]c1=O`, the activity remaining in assay [1] is 114%. Also, in assay [2], the remaining activity is 117%.
Taken in the same sequence, the figures for `CCN(CC)CC(=O)Nc1c(C)cccc1C` were 101% and 109%.
`CN1CCC[C@@H]1CCO[C@](C)(c1ccccc1)c1ccc(Cl)cc1`: the activity remaining in assay [1] is 99.3%. In addition, in assay [2], the remaining activity was 109%.
On to `NCCCS(=O)(=O)O`, for which the activity remaining in assay [1] is 104%. Moreover, in assay [2], the remaining activity was 111%.
Consider `NCCc1ccc(O)c(O)c1`, for which the activity remaining in assay [1] is 103% and 107%. Also, the remaining activity in assay [2] is 104%.
For the compound `NS(=O)(=O)c1cc(C(=O)O)c(NCc2ccco2)cc1Cl`, the activity remaining in assay [1] is 105%. Further, in assay [2], the remaining activity is 97.8%.
Taken in the same sequence, the figures for `O=c1ccc2ccc(O)c(O)c2o1` were 103% and 116%.
For `C[N+](C)(C)CCO` the same measures were 126% and 112%.
Taken in the same sequence, the figures for `CN1CCN(C2=Nc3ccccc3Oc3ccc(Cl)cc32)CC1` were 120% and 110%.
`CN(C)C(=O)Oc1ccc[n+](C)c1`: in assay [1], the activity remaining was 93.4%. Moreover, the remaining activity in assay [2] was 91.3%.
Take `OC(CCN1CCCCC1)(c1ccccc1)C1CCCCC1` (centres undefined): the activity remaining in assay [1] is 97.3%. For the same compound, the remaining activity in assay [2] is 104%.
For `N=C(N)SCCN` the same measures were 98.6% and 109%.
Regarding `NC(=O)c1cccc(N)c1`, in assay [1], the activity remaining was 121%. The remaining activity in assay [2] is 113%.
Regarding `C[N+](C)(C)CCCCCC[N+](C)(C)C`, in assay [1], the activity remaining is 122%. The remaining activity in assay [2] was 99.1% and 87%.
Consider `CC(=O)CCCCn1c(=O)c2c(ncn2C)n(C)c1=O`, for which, in assay [1], the activity remaining was 82.4%. For the same compound, in assay [2], the remaining activity was 123%.
In the case of `NC(=O)c1cnccn1`, in assay [1], the activity remaining is 102%. Further, the remaining activity in assay [2] is 80.6%.
Taken in the same sequence, the figures for `CN(C)[C@@H]1C(=O)C(C(N)=O)=C(O)[C@@]2(O)C(=O)C3=C(O)c4c(O)ccc(Cl)c4[C@@H](O)[C@H]3C[C@@H]12` were 97% and 92.3%.
As to `CN1C(=O)CC[C@H]1c1cccnc1`, the activity remaining in assay [1] is 101%. Moreover, the remaining activity in assay [2] was 122%.
As to `COc1cc2c(c(OC)c1OC)-c1ccc(OC)c(=O)cc1[C@@H](NC(C)=O)CC2`, the activity remaining in assay [1] is 115%. The remaining activity in assay [2] was 112%.
For `CN(C)CCCN1c2ccccc2Sc2ccc(Cl)cc21` the same measures were 115% and 110%.
`CC(C)NNC(=O)c1ccncc1`: the activity remaining in assay [1] was 93.2%. Further, in assay [2], the remaining activity was 128%.
As for `NCCCCC(=O)O`, the activity remaining in assay [1] is 107%. In addition, the remaining activity in assay [2] was 104%.
For `Oc1ccc(/C=C/c2cc(O)cc(O)c2)cc1` the same measures were 110% and 75.6%.
Taken in the same sequence, the figures for `CC(C)(C(=O)O)c1ccc(C(O)CCCN2CCC(C(O)(c3ccccc3)c3ccccc3)CC2)cc1` (centres undefined) were 113% and 107%.
For `Nc1nc2c(ncn2COCCO)c(=O)[nH]1` the same measures were 118% and 120%.
With `CCCCOc1cc(CC2CNC(=O)N2)ccc1OC` (centres undefined), in assay [1], the activity remaining was 115%. Further, the remaining activity in assay [2] was 110%.
For `CCN(CC)CCCC(C)Nc1ccnc2cc(Cl)ccc12` (centres undefined) the same measures were 93% and 122%.
On to `CC(C(=O)O)c1cccc(C(=O)c2ccccc2)c1` (centres undefined), for which, in assay [1], the activity remaining is 106%. In addition, in assay [2], the remaining activity is 120%.
`N[C@@H](C(=O)N[C@@H]1C(=O)N2C(C(=O)O)=C(Cl)CS[C@H]12)c1ccccc1`: the activity remaining in assay [1] is 103%. Also, the remaining activity in assay [2] was 120%.
As for `CN(C)CCCN1c2ccccc2CCc2ccc(Cl)cc21`, the activity remaining in assay [1] was 111%. For the same compound, the remaining activity in assay [2] was 117%.
Taken in the same sequence, the figures for `CCCCNc1ccc(C(=O)OCCN(C)C)cc1` were 118% and 97.3%.
Taken in the same sequence, the figures for `NS(=O)(=O)c1cc2c(cc1Cl)NCNS2(=O)=O` were 103% and 102%.
On to `O=C(O)c1cccnc1Nc1cccc(C(F)(F)F)c1`, for which the activity remaining in assay [1] was 117%. The remaining activity in assay [2] is 115%.
